# Laboratory results from publication PMC7862700, “An all-to-all approach to the identification of sequence-specific readers for epigenetic DNA modifications on cytosine”.
# What was measured:
# Assay in all cases: DAPPL (digital affinity profiling via proximity ligation, sequencing); 10 mM Tris-HCl pH 7.5, 50 mM NaCl, 1 mM DTT, 4% glycerol, room temperature, 30 min; GST-TFs on glutathione beads, 16-mer random dsDNA library, 0.1% formaldehyde crosslink after washing; high values mean tight binding
# FEV = biological target: T1, FEV (Homo sapiens, UniProt Q99581 1-238); conditions: protein: recombinant; tags: N-terminal GST; dsDNA, one strand shown
# T1 sequence: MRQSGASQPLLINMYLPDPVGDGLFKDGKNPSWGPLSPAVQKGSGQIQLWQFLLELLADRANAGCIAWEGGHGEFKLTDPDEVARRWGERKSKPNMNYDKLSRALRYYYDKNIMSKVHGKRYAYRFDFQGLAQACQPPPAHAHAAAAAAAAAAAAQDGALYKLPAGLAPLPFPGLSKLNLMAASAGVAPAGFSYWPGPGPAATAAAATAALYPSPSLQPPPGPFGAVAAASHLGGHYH
# How it was run: (§1)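 Yeast served to express human transcription factors as GST fusions, which were then captured on glutathione beads and labelled with DNA barcodes. Pooled with a tag-only sample, they were incubated with 200 nmole of a 16-mer random double-stranded DNA library for 30 min at room temperature in Tris/NaCl/DTT/glycerol buffer, washed, crosslinked with 0.1% formaldehyde, ligated by proximity, amplified by PCR and sequenced. Dividing each hexamer's read frequency for a factor by its frequency for the tag-only sample gives the binding signal.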
# ETV5 = ETV5 (Homo sapiens, UniProt P41161 1-510); conditions: protein: recombinant; tags: N-terminal GST; dsDNA, one strand shown
# How it was run: as §1
# HSF1 = HSF1 (Homo sapiens, UniProt Q00613 1-529); conditions: protein: recombinant; tags: N-terminal GST; chain copies: 3; dsDNA, one strand shown
# How it was run: as §1
# SPIC = biological target: T2, SPIC (Homo sapiens, UniProt Q8N5J4 1-248); conditions: protein: recombinant; tags: N-terminal GST; dsDNA, one strand shown
# T2 sequence: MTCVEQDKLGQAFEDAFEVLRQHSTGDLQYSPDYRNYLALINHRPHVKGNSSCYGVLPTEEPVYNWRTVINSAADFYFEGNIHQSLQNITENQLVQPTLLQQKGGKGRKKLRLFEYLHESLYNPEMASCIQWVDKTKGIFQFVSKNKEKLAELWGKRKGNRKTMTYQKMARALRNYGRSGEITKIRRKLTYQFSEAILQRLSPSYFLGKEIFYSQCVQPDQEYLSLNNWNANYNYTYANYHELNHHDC
# How it was run: as §1
# ELF4 = ELF4 (Homo sapiens, UniProt Q99607 1-663); conditions: protein: recombinant; tags: N-terminal GST; dsDNA, one strand shown
# How it was run: as §1
# ELK4 = biological target: T3, ELK4 (Homo sapiens, UniProt P28324-2 1-405); conditions: protein: recombinant; tags: N-terminal GST; dsDNA, one strand shown
# T3 sequence: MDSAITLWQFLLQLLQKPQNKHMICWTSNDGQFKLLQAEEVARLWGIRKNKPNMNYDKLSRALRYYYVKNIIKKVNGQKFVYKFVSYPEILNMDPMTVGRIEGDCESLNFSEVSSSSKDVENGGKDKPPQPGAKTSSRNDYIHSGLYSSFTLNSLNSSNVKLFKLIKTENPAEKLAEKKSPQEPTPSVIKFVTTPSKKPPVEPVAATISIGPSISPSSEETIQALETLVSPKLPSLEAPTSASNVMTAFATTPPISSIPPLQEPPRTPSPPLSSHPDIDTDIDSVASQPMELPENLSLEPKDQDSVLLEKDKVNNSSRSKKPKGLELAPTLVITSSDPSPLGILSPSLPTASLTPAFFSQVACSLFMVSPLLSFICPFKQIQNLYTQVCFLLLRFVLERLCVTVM
# How it was run: as §1
# ETV2 = biological target: T4, ETV2 (Homo sapiens, UniProt O00321 1-342); conditions: protein: recombinant; tags: N-terminal GST; dsDNA, one strand shown
# T4 sequence: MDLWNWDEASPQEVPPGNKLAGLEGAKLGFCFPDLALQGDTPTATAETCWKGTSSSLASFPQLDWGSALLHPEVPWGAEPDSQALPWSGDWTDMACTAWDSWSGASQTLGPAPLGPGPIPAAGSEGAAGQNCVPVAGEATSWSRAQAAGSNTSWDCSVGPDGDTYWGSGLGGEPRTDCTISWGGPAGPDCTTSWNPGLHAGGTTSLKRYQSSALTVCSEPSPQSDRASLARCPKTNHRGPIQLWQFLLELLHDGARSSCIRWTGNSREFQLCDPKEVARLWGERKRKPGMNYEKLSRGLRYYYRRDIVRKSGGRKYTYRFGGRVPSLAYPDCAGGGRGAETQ
# How it was run: as §1
# CRX = CRX (Homo sapiens, UniProt O43186 1-299); conditions: protein: recombinant; tags: N-terminal GST; dsDNA, one strand shown
# How it was run: as §1
# ETV1 = ETV1 (Homo sapiens, UniProt P50549 1-477); conditions: protein: recombinant; tags: N-terminal GST; dsDNA, one strand shown
# How it was run: as §1
# ERF = biological target: T5, ERF (Homo sapiens, UniProt P50548 1-548); conditions: protein: recombinant; tags: N-terminal GST; dsDNA, one strand shown
# T5 sequence: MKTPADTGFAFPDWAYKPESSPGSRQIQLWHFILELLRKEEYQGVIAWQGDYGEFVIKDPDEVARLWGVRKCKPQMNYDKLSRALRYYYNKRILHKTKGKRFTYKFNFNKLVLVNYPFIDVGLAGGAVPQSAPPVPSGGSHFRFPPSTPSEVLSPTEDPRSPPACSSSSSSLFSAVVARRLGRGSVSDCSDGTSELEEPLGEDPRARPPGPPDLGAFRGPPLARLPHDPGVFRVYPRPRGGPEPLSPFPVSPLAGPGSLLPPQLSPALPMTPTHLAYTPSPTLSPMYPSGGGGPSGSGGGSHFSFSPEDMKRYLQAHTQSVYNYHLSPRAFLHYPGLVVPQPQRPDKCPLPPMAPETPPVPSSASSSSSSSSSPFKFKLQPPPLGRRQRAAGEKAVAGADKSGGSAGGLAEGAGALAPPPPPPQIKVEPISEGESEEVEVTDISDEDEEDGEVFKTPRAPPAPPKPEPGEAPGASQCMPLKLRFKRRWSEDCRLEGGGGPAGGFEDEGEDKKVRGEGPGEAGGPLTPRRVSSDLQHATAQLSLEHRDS
# How it was run: as §1
# ETV3L = biological target: T6, ETV3L (Homo sapiens, UniProt Q6ZN32 1-361); conditions: protein: recombinant; tags: N-terminal GST; dsDNA, one strand shown
# T6 sequence: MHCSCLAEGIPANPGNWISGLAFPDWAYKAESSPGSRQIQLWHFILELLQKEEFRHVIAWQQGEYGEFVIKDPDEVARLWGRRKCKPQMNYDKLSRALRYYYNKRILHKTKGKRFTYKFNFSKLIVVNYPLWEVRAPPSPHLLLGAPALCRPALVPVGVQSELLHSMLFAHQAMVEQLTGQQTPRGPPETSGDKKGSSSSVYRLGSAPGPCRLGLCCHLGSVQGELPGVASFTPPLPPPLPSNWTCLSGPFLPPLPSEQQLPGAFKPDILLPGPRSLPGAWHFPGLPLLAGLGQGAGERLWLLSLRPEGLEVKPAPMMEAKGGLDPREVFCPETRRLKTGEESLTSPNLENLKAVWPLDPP
# How it was run: as §1
# ETS2 = biological target: T7, ETS2 (Homo sapiens, UniProt P15036 1-469); conditions: protein: recombinant; tags: N-terminal GST; dsDNA, one strand shown
# T7 sequence: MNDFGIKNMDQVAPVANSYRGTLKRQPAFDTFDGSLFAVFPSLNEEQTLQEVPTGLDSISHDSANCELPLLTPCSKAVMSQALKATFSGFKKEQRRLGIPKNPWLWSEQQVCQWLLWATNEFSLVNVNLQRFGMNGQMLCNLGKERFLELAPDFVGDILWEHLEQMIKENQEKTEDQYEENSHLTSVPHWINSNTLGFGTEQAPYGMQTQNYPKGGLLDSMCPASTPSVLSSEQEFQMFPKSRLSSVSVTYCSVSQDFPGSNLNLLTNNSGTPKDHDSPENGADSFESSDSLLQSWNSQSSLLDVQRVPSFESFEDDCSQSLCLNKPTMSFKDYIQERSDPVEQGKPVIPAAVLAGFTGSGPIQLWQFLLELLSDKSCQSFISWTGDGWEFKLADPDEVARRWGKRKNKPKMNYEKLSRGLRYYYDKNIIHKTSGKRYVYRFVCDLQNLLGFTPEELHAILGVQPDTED
# How it was run: as §1
# SPDEF = biological target: T8, SPDEF (Homo sapiens, UniProt O95238 1-335); conditions: protein: recombinant; tags: N-terminal GST; dsDNA, one strand shown
# T8 sequence: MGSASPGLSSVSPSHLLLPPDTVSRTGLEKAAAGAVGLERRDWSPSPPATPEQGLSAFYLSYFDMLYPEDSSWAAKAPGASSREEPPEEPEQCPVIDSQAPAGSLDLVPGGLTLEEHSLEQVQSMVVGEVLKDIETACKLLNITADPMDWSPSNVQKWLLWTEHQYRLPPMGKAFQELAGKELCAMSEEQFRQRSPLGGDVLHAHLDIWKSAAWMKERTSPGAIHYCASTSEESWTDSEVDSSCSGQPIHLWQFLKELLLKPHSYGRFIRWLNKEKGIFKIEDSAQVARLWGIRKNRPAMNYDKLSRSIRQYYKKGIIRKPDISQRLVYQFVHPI
# How it was run: as §1
# ETV7 = biological target: T9, ETV7 (Homo sapiens, UniProt Q9Y603 1-341); conditions: protein: recombinant; tags: N-terminal GST; dsDNA, one strand shown
# T9 sequence: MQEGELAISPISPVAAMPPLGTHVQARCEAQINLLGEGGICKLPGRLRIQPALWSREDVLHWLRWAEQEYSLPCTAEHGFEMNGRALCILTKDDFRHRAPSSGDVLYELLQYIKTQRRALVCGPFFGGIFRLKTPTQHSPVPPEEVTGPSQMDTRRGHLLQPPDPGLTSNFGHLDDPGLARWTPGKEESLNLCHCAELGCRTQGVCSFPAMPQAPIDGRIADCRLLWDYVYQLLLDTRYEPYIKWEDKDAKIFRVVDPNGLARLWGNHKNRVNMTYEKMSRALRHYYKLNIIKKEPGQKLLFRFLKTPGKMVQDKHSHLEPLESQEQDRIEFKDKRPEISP
# How it was run: as §1
# ELF5 = biological target: T10, ELF5 (Homo sapiens, UniProt Q9UKW6-2 1-255); conditions: protein: recombinant; tags: N-terminal GST; dsDNA, one strand shown
# T10 sequence: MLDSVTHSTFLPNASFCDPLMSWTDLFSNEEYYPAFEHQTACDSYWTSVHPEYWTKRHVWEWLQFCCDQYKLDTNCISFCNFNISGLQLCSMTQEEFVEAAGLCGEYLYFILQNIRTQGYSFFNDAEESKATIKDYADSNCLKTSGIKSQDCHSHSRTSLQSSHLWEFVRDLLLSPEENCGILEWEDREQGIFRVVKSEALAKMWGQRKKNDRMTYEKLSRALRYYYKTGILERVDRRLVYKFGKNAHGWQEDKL
# How it was run: as §1
# ETV3 = biological target: T11, ETV3 (Homo sapiens, UniProt P41162-2 1-143); conditions: protein: recombinant; tags: N-terminal GST; dsDNA, one strand shown
# T11 sequence: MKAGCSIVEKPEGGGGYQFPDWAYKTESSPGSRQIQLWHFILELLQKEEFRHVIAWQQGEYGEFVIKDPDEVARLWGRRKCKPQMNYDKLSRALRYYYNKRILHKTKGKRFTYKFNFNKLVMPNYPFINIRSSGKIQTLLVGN
# How it was run: as §1
# ETV6 = ETV6 (Homo sapiens, UniProt P41212 1-452); conditions: protein: recombinant; tags: N-terminal GST; dsDNA, one strand shown
# How it was run: as §1
# ELF4, sequence (Q99607 whole entry): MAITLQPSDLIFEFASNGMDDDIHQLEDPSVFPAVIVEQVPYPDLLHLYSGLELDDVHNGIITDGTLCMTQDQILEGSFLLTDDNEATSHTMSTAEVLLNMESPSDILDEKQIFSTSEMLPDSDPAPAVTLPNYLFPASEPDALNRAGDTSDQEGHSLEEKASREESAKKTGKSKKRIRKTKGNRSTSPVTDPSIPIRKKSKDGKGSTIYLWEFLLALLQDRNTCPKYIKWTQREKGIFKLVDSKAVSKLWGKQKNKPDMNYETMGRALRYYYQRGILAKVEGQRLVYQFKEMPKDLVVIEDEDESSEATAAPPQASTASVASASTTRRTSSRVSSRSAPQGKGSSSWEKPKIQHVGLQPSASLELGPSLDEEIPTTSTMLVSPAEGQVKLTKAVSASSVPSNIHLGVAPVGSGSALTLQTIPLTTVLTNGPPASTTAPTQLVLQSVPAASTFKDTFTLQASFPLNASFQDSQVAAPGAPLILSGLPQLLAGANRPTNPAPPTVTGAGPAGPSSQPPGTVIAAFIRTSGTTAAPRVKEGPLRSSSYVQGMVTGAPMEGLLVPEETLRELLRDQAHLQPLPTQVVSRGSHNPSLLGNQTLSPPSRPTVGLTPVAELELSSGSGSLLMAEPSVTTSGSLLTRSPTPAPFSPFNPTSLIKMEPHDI
# HSF1, sequence (Q00613 whole entry): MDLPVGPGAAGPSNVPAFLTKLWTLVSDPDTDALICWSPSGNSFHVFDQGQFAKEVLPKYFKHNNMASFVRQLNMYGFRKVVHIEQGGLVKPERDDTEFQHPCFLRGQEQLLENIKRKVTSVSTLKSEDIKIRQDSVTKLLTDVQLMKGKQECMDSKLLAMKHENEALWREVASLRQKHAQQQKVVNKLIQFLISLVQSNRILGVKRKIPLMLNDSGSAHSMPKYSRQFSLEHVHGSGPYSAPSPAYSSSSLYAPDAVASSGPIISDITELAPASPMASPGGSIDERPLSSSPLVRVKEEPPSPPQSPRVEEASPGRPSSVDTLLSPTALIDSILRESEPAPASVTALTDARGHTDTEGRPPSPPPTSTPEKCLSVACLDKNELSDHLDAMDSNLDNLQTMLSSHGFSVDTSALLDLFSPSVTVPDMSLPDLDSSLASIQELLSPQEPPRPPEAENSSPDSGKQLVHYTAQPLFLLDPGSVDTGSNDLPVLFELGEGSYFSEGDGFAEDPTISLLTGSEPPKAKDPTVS
# ETV5, sequence (P41161 whole entry): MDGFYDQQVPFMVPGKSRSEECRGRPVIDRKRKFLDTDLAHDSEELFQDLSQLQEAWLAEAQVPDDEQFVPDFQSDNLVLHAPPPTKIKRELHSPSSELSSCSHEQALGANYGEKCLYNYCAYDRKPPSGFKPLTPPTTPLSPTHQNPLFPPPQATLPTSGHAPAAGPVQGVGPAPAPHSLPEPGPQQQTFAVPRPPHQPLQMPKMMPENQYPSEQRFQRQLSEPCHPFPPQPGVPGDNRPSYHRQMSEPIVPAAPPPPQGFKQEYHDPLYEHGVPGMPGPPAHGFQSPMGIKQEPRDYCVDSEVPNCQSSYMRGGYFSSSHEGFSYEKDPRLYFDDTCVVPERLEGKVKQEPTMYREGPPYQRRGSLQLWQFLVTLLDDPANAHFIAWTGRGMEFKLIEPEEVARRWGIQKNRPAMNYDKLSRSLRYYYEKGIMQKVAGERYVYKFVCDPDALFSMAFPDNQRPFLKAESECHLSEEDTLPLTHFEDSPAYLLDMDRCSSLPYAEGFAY
# ETV6, sequence (P41212 whole entry): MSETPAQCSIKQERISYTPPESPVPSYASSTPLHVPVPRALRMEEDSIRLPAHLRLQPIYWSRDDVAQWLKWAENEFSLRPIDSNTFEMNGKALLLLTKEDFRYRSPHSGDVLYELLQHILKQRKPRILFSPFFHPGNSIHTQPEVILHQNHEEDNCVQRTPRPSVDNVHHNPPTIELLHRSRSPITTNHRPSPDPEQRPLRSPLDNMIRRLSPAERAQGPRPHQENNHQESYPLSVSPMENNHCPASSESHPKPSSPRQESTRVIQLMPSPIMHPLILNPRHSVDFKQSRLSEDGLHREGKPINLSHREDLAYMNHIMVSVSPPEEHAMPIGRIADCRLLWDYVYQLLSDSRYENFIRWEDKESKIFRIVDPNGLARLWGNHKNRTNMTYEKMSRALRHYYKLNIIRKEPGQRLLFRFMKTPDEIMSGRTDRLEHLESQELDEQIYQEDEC
# CRX, sequence (O43186 whole entry): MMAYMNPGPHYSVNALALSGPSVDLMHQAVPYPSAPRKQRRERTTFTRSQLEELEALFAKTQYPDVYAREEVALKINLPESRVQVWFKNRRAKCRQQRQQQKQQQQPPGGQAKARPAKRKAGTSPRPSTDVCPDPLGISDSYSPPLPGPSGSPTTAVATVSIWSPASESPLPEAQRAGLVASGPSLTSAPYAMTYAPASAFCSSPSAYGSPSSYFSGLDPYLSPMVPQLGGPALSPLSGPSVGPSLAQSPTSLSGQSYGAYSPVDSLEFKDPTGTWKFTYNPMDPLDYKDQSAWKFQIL
# ETV1, sequence (P50549 whole entry): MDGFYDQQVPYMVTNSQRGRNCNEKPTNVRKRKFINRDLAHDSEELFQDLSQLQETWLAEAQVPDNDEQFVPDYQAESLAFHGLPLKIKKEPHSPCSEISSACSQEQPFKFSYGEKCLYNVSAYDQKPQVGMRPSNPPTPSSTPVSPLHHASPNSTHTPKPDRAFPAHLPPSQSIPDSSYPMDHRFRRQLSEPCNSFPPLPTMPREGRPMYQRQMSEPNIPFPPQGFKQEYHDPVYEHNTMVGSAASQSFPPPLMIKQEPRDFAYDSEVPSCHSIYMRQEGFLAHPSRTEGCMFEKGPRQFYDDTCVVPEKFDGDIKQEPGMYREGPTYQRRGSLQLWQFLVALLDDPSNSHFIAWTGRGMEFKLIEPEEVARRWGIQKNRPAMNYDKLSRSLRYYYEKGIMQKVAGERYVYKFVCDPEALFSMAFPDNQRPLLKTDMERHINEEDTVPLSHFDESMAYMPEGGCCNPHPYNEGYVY
sequence,measurement,setting,value
TTCGCG,binding signal,FEV,"1.09 fold enrichment (6-mer frequency, TF over GST control)"
same,binding signal,ETV5,"1.04 fold enrichment (6-mer frequency, TF over GST control)"
same,binding signal,HSF1,"1.98 fold enrichment (6-mer frequency, TF over GST control)"
same,binding signal,SPIC,"1.16 fold enrichment (6-mer frequency, TF over GST control)"
same,binding signal,ELF4,"1.06 fold enrichment (6-mer frequency, TF over GST control)"
same,binding signal,ELK4,"1.26 fold enrichment (6-mer frequency, TF over GST control)"
same,binding signal,ETV2,"1.2 fold enrichment (6-mer frequency, TF over GST control)"
same,binding signal,CRX,"1.29 fold enrichment (6-mer frequency, TF over GST control)"
same,binding signal,ETV1,"1.02 fold enrichment (6-mer frequency, TF over GST control)"
same,binding signal,ERF,"1.23 fold enrichment (6-mer frequency, TF over GST control)"
same,binding signal,ETV3L,"1.15 fold enrichment (6-mer frequency, TF over GST control)"
same,binding signal,ETS2,"1.1 fold enrichment (6-mer frequency, TF over GST control)"
same,binding signal,SPDEF,"1.15 fold enrichment (6-mer frequency, TF over GST control)"
same,binding signal,ETV7,"1.08 fold enrichment (6-mer frequency, TF over GST control)"
same,binding signal,ELF5,"1.07 fold enrichment (6-mer frequency, TF over GST control)"
same,binding signal,ETV3,"1.12 fold enrichment (6-mer frequency, TF over GST control)"
same,binding signal,ETV6,"1.17 fold enrichment (6-mer frequency, TF over GST control)"
